Sampled rows, rich in hits. Any-hit rate of the full collection: about 4.4%.
IL1B NFkB pot – enhances IL-1B driven NFkB nuclear translocation; activation, % at 2 µM; hit rate 0.3% among 94,000; HUVEC IL-1B NFkB p65 nuclear translocation imaging; AID 819;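 active = activation above 40%, about the mean plus 3 SD, also judged a hit on visual image review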;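 also: percent activation is computed from the nuclear over cytoplasmic p65 intensity ratio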
Cav3 T inh – human Cav3.2 channel inhibition, primary screen | AID 449739 | Cav3.2-expressing cells, Fluo-4 calcium fluorescence FDSS; stronger effect = lower value | hit rate 4% among 100,000 | O95180 | B-score at 10 µM;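 active = single-dose well whose peak fluorescence ratio is a statistical outlier from its plate by either plate-standardised score or position-corrected B-score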
IL1B NFkB inh – blocks IL-1B driven NFkB nuclear translocation in HUVEC cells; HUVEC IL-1B NFkB p65 nuclear translocation imaging; inhibition, % at 2 µM; hit rate 0.43% among 94,000;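 active = inhibition above about 30% together with a positive call from visual inspection of the well image, limit read from the data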;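 also: nuclear over cytoplasmic p65 intensity ratio measured by imaging; 0% = IL-1B stimulated DMSO wells and 100% = unstimulated DMSO wells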
HUVEC tox IL1B – HUVEC cytotoxicity counter-screen, IL-1B stimulated; HUVEC cell count loss, Hoechst imaging; cell count reduction, % at 2 µM; hit rate 0.41% among 94,000; AID 845;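 active = cell count reduction more than 3 SD above the screen-wide mean, cut at about 70% in these data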;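 also: normalized per plate to untreated control cells as the no-loss baseline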
* marks the source's active call; other numbers are inactive results; nt = not tested or not shown; ! = a repeat was not active.

SMILES	IL1B NFkB pot	Cav3 T inh	IL1B NFkB inh	HUVEC tox IL1B
COc1ccc(C(=O)NC(=S)N(Cc2ccccc2)Cc2ccccc2)cc1	-3.0	-2.65	3.0	7.8
COc1cc(C(=O)Nc2nc(-c3cccs3)cs2)cc(OC)c1OC	nt	0.0882	nt	nt
NS(=O)(=O)c1ccc(Cc2ncc(C(F)(F)F)cc2Cl)s1	3.0	-0.328	-3.0	-0.8
COC(=O)c1ccc(CSc2nc3ccccc3c(=O)n2CC(C)C)o1	23.5	-4.68*	-23.5	1.2
CCOC(=O)c1cccc(NC(=O)CSc2nnc(-c3cccnc3)n2C)c1	7.5	-1.34	-7.5	-33.1
O=C(Cc1ccccc1F)Nc1nc(-c2cccs2)cs1	23.0	-9.64*	-23.0	0.0
COc1cccc2sc(Nc3nnc(-c4ccc(F)cc4)o3)nc12	18.8	-4.2	-18.8	-6.5
COC(=O)COn1c(SCC(=O)OC)nc2ccccc2c1=O	nt	1.12	nt	nt
CC1CC(N(C(=O)c2ccc(Cl)cc2)c2ccccc2)c2ccccc2N1C(=O)c1ccco1 (stereo not drawn)	9.5	-5.74*	-9.5	15.8
CN1CCN(CCCN2c3ccccc3Sc3ccc(Cl)cc32)CC1	nt	-5.1*!	nt	nt
Cc1c(C(=O)OC(C)C)[nH]c2c1C(=O)CC(C)(C)C2	-95.9	-0.0729	95.9*	87.3*
COc1ccc(-c2nc3c(c(=O)[nH]c(=O)n3Cc3ccccc3)n2Cc2ccccc2)cc1	-2.4	-6.39*	2.4	7.0
COc1ccccc1NC(=O)N1CCc2[nH]c3ccc(F)cc3c2C1	-0.5	-4.23*	0.5	-18.7
CC(C)(C)CC(C)(C)NCC(O)COc1ccc2c(c1)CCC2 (stereo not drawn)	27.6	-8.32*	-27.6	-11.4
CCOC(=O)C1(C(C)(C)CC)CC(CSc2nc3ccccc3[nH]2)OC1=O (stereo not drawn)	27.7	-6.83*	-27.7	-33.3
Cc1ccc(C(=O)CC2(O)C(=O)N(Cc3ccccc3Cl)c3ccccc32)o1 (stereo not drawn)	19.3	-5.62*	-19.3	-25.5
Cn1cnc2c(N3CCCCC3)nccc21	3.5	-0.0299	-3.5	92.9*
Cc1ccc(SCCC(=O)NCCSCc2ccccc2C)cc1	5.3	-7.65*	-5.3	32.0
N#Cc1ccc(NC(=O)Nc2ccc(Cl)cc2)cc1	nt	-0.2	nt	nt
Cc1ccc(C(C(=O)NC2CCCC2)N(C(=O)CCC(=O)Nc2cc(C)on2)c2ccccc2)cc1 (stereo not drawn)	18.0	0.548	-18.0	36.6
CN(C)S(=O)(=O)c1cccc(CSc2cccc[n+]2[O-])c1	3.7	0.414	-3.7	-5.7
CC(C)CCn1c(Oc2ccccc2Cl)nc2c1c(=O)n(C)c(=O)n2C	-1.6	-4.9*	1.6	-19.4
CCOC(=O)CN1C(=O)N[C@@H](c2cccc(C(F)(F)F)c2)[C@@H](C(=O)OC)[C@H]1C	nt	-0.0541	nt	nt
Cc1cc(NC(=O)CCC(=O)N(Cc2cccs2)C(C(=O)NC2CCCC2)c2ccncc2)no1 (stereo not drawn)	nt	0.816	nt	nt
COc1ccccc1/C=c1\sc2nc(-c3ccccc3OC)nn2c1=O	52.3*	nt	-52.3	13.7
SMILES	IL1B NFkB pot	Cav3 T inh	IL1B NFkB inh	HUVEC tox IL1B
CCCCc1nc(NCC2CCCO2)c(C#N)c2c1COC(C)(C)C2 (stereo not drawn)	-11.5	-0.089	11.5	83.8*
Cc1c(NC(=O)c2cnn3c2NC(c2ccc(Br)cc2)CC3C(F)(F)F)c(=O)n(-c2ccccc2)n1C (stereo not drawn)	1.2	-7.77*	-1.2	-25.5
Cc1noc(C)c1CSc1nc2ccccc2n1CCc1ccccc1	4.7	-4.14*	-4.7	-3.2
CCOC(=O)c1ccc(COC(=O)c2cc3ccccc3oc2=O)o1	-2.5	-0.15	2.5	76.3*
CC1CCN(c2nc3ccc(C(=O)N4CCN(Cc5ccccc5)CC4)cc3s2)CC1	-6.4	-5.76*	6.4	-6.2
C=C(Cl)COc1cc(C)cc2oc(=O)cc(CC)c12	-47.3	-2.04	47.3*	-1.3
Nc1c(N2CCCCC2)c(=O)[nH]c(=O)n1-c1ccccc1	-11.3	0.0136	11.3	-11.4
CCOc1ccc2[nH]c(=O)c(CN(Cc3cccs3)C(CC)c3nnnn3C(C)(C)CC)cc2c1 (stereo not drawn)	nt	-6.23*	nt	nt

Source: PubChem (several laboratories)
